Experimental findings from paper PMC12136788 are described below.

First the molecules themselves.
T1: UNK ZnF1-3 (human, UniProt Q9C0B0 31-174)
T1 sequence: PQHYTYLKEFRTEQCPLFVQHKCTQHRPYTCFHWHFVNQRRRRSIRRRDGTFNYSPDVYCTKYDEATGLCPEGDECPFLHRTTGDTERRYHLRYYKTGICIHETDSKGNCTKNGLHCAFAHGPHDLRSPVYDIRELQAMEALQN

B1: chr2:175006660:175006661:-_ENSG00000138430_ENST00000344357|hu_mus|motif|central (ssRNA)
RNA: GGGAGUUCUACAGUCCGACGAUCUAGAAUGGGCCCAAUCAUCUCCUCGUCCUUCAGCUGGAGCUCCUCGUGAAUUAUCUCGGUGUCUCGGAUGGGAUCUACACUUCCUUCAACAUGCGUGAUAUCAUCGUCUUCAAAAGCACGCAACAGAGGAUUGAGCAUCA
B2: chr17:56552419:56552420:-_ENSMUSG00000013236_ENSMUST00000086828|mus_mus|mus_mus_mus_hu_False|38_38 (ssRNA)
RNA: GGGAGUUCUACAGUCCGACGAUCAAAAAAUACACUAUUUAAAAAAAAUGAAAUGUCACGGGAUACAGUUACACUGAGAGUUUUAAAAGAAAGCUGGAAAAAAAAUGCAGCCCAGUGUCCCCAGGCUGCAGAGCGGGGAGGAGCCAACAGAGGAUUGAGCAUCA
B3: chr17:56552419:56552420:-_ENSMUSG00000013236_ENSMUST00000086828|mus_mus|mus_mus_mus_hu_False|38_98 (ssRNA)
RNA: B2 RNA with U38A, U39A
B4: chr17:56552419:56552420:-_ENSMUSG00000013236_ENSMUST00000086828|mus_mus|mus_mus_mus_hu_False|38_88 (ssRNA)
RNA: B2 RNA with U48A, G49A, A50G, U53A, G54A, U55A, C56A
B5: chr17:56552419:56552420:-_ENSMUSG00000013236_ENSMUST00000086828|mus_mus|mus_mus_mus_hu_False|1_38 (ssRNA)
RNA: B2 RNA with A138C, G139A, C143G
B6: 154963464_154963584_1656_3pUTR_ENSMUSG00000042751_ENSMUST00000043313|mouse|control|control (ssRNA)
RNA: GGGAGUUCUACAGUCCGACGAUCCUGGUUGGCAGAGAACCCACUCAAUGCUACUGGUCAGACACACAGCAUCAAGACCACGAUCAUCUGAAACCAGGGACUCAAAUUCUGAGAAACCCUACUCUUCCCAGACUUAUGUACCAGCAACAGAGGAUUGAGCAUCA

Residue numbers refer to the chain shown, from its start. Whole data set: some 24,000 sequences, median “enrichment r” near 0.99, cut for the highest 2% near 3.7. The list comes from a sample in which the highest values are over-represented; it also holds similar and randomly drawn sequences.

The experiment concerns the target T1, UNK ZnF1-3. Description: nsRBNS (natural sequence RNA bind-n-seq); RBNS binding buffer (assumed for nsRBNS): 25 mM Tris pH 7.5, 150 mM KCl, 3 mM MgCl2, 0.01% Triton X-100, 500 ug/ml BSA, 20 U/ml SUPERase-In, 4 C; UNK is unkempt and MSI1 is Musashi-1; names of the RNAs are library labels; protein concentration not given here; high values mean tight binding.
Molecule B1 showed a binding signal of 0.77 enrichment R.
Next, B2: 5.93 enrichment R.
The same measure for B3: 7.57 enrichment R; for B4: 13.5 enrichment R; for B5: 5.3 enrichment R.
Next, B6: 1.29 enrichment R.
